These entries were drawn from the full list.
aSyn 5UTR act: Activators via SNCA 5'UTR binding, MLPCN | actives 7.1% (n = 300,000) | alpha-synuclein 5'UTR reporter, activators screen | activity score, % (tested at 7.5 µM), hits read low; in the data active means activity score below about -60%
Active calls of the source: *.

SMILES	aSyn 5UTR act
Nc1nc(Nc2ccc(Cl)cc2)nc(NCc2ccco2)c1[N+](=O)[O-]	-75*
CCc1ccc2nc(NC(=O)c3ccc4c(=O)[nH]c(CN5CCOCC5)nc4c3)sc2c1	-107*
COc1ccc(S(=O)(=O)Oc2ccc3ccccc3c2)cc1	-93*
Cc1ccccc1-c1nc(Cc2ccccc2)no1	-129*
O=C(COC(=O)c1ccc[nH]c1=O)NCCc1ccc(Cl)cc1Cl	-98*
Cc1[nH]c2ccccc2c1/C=C/c1nc2ccccc2c(=O)n1CCO	-62*
CN1C(=C2C(=O)OC(C)(C)OC2=O)Sc2ccccc21	-79*
O=C(Nc1nc(-c2cccs2)cs1)C1=COCCO1	-173*
O=C1c2cccc3cccc(c23)C(=O)N1CCc1ccccc1	-246*
CC(=O)c1cnc(Nc2cccc(Cl)c2Cl)s1	-92*
CCN1CCN(Cc2ccc(NC(=O)Nc3ccccc3OC)cc2)CC1	-141*
COc1ccc(S(=O)(=O)NCC2CCCN(Cc3ccc(OC)cc3F)C2)cc1 (configuration not stated)	-90*
O=C(/C=C/c1ccco1)Nc1ccccc1C(=O)O	-117*
Cc1ccc(Cn2ncn(-c3ccccc3)c2=O)cc1	-74*
O=C(Nc1nccs1)c1sc2cc(Cl)ccc2c1Cl	-115*
O=C(Nc1ccc(Cl)cn1)c1cccc(F)c1	-204*
COCCn1c(C)cc(C(=O)COC(=O)c2ccccc2Br)c1C	55
O=C(Nc1cccc(Cl)c1)c1ccc2ncsc2c1	-266*
c1csc(-c2ccc3ccccc3n2)c1	-140*
CCCCCCn1c2c(c(=N)c3c1CCC3)CCC2	67
Cc1cc(C(=O)COC(=O)c2ccc(Cl)c(S(N)(=O)=O)c2)c(C)n1C1CC1	-143*
CC(C)(C)Cc1nnc(NC(=O)c2ccco2)s1	-77*
Cc1nc(NC(=O)c2cccs2)ccc1Br	-284*
CCc1ccc(OCC(=O)Nc2ncn[nH]2)cc1	-87*
COc1cc(C(=O)Nc2ccc3ccccc3c2)cc(OC)c1OC	88
SMILES	aSyn 5UTR act
CCN(CC)S(=O)(=O)c1ccc(C)c(C(=O)Oc2cccc(-c3cnc4ccccc4n3)c2)c1	-178*
COC(c1ccccc1)c1nnc(CCC(=O)N(C)CCOc2ccccc2)o1 (configuration not stated)	-83*
O=C(Nc1ccc2c(c1)OCCO2)c1cc2sccc2n1Cc1ccc(F)cc1	-110*
O=C(Nc1ccc2nc(-c3ccco3)[nH]c2c1)c1ccco1	-118*
CC(C)c1ccccc1NC(=O)COC(=O)CCN1C(=O)/C(=C\C=C\c2ccccc2)SC1=S	73
CC1(C)CC(=O)c2sc(N3CCCCC3)nc2C1	-91*
O=C(/C=C/c1ccccc1)Nc1ccc(Cl)cn1	-95*
COc1ccc2c(c1)O/C(=C\c1ccccc1C)C2=O	-131*
O=C(Nc1nc(NC(=O)c2ccco2)n(-c2ccccc2)n1)c1ccccc1	79
Cc1ccc(C(=O)Nc2cnc3ccccc3c2)cc1	103
Clc1ccccc1-c1nnc2sc(-c3ccc4c(c3)OCO4)nn12	-91*
Cc1ccc(C)c(NC(=O)c2cc(-c3ccccc3O)n[nH]2)c1	-198*
CCCOc1ccc(C(=O)NC(=S)Nc2nc3ccccc3s2)cc1	-247*
COc1cccc(C(=O)O/N=C(\N)c2ccncc2)c1OC	-84*
O=C(CSc1n[nH]c(-c2ccccc2O)n1)N1CCOCC1	-70*
COc1cccc(NC(=O)c2ccc(CN3CCc4ccccc4C3)cc2)c1	-104*
O=[N+]([O-])c1cccc(N/N=C/c2cccc3ccccc23)c1	-91*
O=c1[nH]nc(SCc2nc3ccccc3s2)n1C1CC1	-144*
Cc1ccc2nc(SCC(=O)c3ccc(O)cc3O)[nH]c2c1	-220*
COc1ccc(NC(=O)C(=S)N2CCCC2)cc1	-63*
O=C(CSc1nnnn1-c1ccccc1)NC(=O)Nc1ccc2c(c1)OCCO2	-86*
CC(=O)c1c(C)[nH]c(C(=O)Nc2cccc(C(F)(F)F)c2)c1C	-100*
CCCCC(=O)Nc1cc2nn(-c3ccc(OC)cc3)nc2cc1C	-67*
CC(=O)c1cc(C#N)c(SCc2ccccc2)nc1C	-85*
CCS/C(N)=N/N=C/c1cc(C)ccc1O	-82*
SMILES	aSyn 5UTR act
COc1ccc(-n2ncc3c(NCCN4CCOCC4)ncnc32)cc1	-69*
CC(C)(C)c1ccc(OCC(=O)Nc2ccc(-c3nc4cccnc4o3)cc2)cc1	-135*
Cc1ccc(/C=N\Nc2nc3ccc(Cl)cc3[nH]2)o1	-192*
CCCCc1nnc(NC(=O)C2CCCO2)s1 (configuration not stated)	-86*
COc1ccccc1C(=O)Nc1nc2ccccc2s1	109
CC(C)Oc1ccc(C(=O)Nc2ccc(NC(=O)c3ccco3)c(Cl)c2)cc1	-106*
C(=C\n1nnc2ccccc21)/c1ccc[nH]1	-72*
Cc1nc(-c2ccc(NC(=O)Cc3ccccc3)cc2)cs1	-164*
CCCOC(=O)c1ccc(NC(=O)C2C3CCC(C3)C2C(=O)O)cc1 (configuration not stated)	-85*
O=C(NC1CCCCC1)Sc1ccc(Cl)cc1	-72*
O=C(Nc1ncc2c(n1)CC(c1ccco1)CC2=O)c1ccccc1 (configuration not stated)	-72*
O=C(Nc1ccc(N2CCCC2)cc1)c1cccc(Cl)c1Cl	-100*
O=C(Cn1nnc2ccccc21)NCc1ccccc1	-100*
C=CCNc1nc(-c2ccc(O)c(C(N)=O)c2)cs1	-78*
CN(C(=O)c1ccc(NC(=O)c2ccco2)cc1)c1ccccc1	-76*
CCCOc1ccc(/C=C/c2c([N+](=O)[O-])c(=O)n(C)c(=O)n2C)cc1	-130*
Nc1c(-c2ccc3c(c2)OCCO3)oc2ccccc2c1=O	-145*
COc1ccc2cc(C(=O)c3ccccc3)c(=O)oc2c1	-151*
COc1cccc(-c2cn3nc(C)c(C)nc3n2)c1	-70*
Cc1ccc(N2Cc3ccccc3C2=S)cc1	-154*
Cc1ccsc1/C=N/NC(=O)c1ccco1	-81*
COc1cccc(/C=N/Nc2nc(C)cc(=O)[nH]2)c1OC	-79*
Cc1ccc2c(c1)COc1c3ccc(C(=O)NCC4CC4)cc3nn1-2	-177*
COc1ccc(-c2cc(C(F)F)n3ncc(C(=O)N4CCc5ccccc54)c3n2)cc1	60
Cc1cc(NC(=O)c2cc(C(C)C)on2)no1	-140*
SMILES	aSyn 5UTR act
CC(Oc1ccc(Br)cc1Cl)C(=O)Nc1ccncc1 (configuration not stated)	-84*
CCCOc1ccc(C(=O)NNC(=S)NC(=O)CC)cc1	85
O=C(Nc1ccc2c(c1)OCCO2)c1cccc(Br)c1	-150*
C/C(=N\NC(=O)c1cc(Cl)ccc1O)c1ccc(Br)s1	-76*
Cc1ccc(N(C)S(=O)(=O)c2ccc(-c3cnc(C4CC4)o3)cc2)cc1	84
Fc1ccc(CNc2ccccn2)cc1	-78*
CC(=O)O[C@@]12CO[C@@H]1C[C@H](O)[C@@]1(C)C(=O)[C@H](O)C3=C(C)[C@@H](OC(=O)[C@H](O)[C@@H](NC(=O)OC(C)(C)C)c4ccccc4)C[C@](O)([C@@H](OC(=O)c4ccccc4)[C@H]21)C3(C)C	72
COc1ccc(/C=C/C(=O)Nc2nonc2NC(C)=O)cc1	-155*
COc1ccc(OC)c2c1sc(=NC(=O)C1COc3ccccc3O1)n2C (configuration not stated)	-128*

High-throughput results from PubChem.
